These are literature values, as cited in PubChem BioAssay AID977608.

Among all 4,300 compounds or so, about 4,300 (100%) were called active. The limit is not given here; nearly all actives have IC50 up to about 1400 µM. So high a share suggests a set chosen from earlier hits. The list shows a part of the results. Where a SMILES comes first, the peptide text is derived from it. Square brackets hold non-standard residues; d marks the D form. Peptide text beside a SMILES is read from it. [ ]: non-standard residue; d: D form. Orn(CH(NH2)2) = NC(N)NCCC[C@H](N)C(=O)O

The nature of this data set: protein-ligand inhibition affinities from structures – PDB-derived complexes (AID 977608).

What is called IC50 is the concentration at which inhibition is half-maximal. As to `Cc1ccc(S(=O)(=O)Nc2ccc(Oc3ccccc3)cc2C(=O)O)cc1`, for the setting “literature IC50, protein: Genome polyprotein, PDB entry 4j08”, the IC50 was 0.22 µM (active).
`N=C[C@@H]1CCCN1C(=O)CNC12C[C@@H]3C[C@@H](CC(O)(C3)C1)C2`: the IC50 (literature IC50, protein: Dipeptidyl peptidase 4, PDB entry 3w2t) was 0.0292 µM (active).
In the case of `O=C(O)c1sc(-c2ccccc2)cc1N1C(=O)CC[C@@H]1C1CCCCC1`, where the note is “literature IC50, protein: NS5B, PDB entry 4tn2”, the IC50 is 0.12 µM (active).
Regarding `Cc1[nH]ncc1-c1ccc(F)cc1`, the IC50 (literature IC50, protein: Adenylate cyclase type 10 hsolAC, PDB entry 4oz2) was 1000 µM (active).
Take `Cc1[nH]ncc1-c1ccccc1Cl`: the IC50 (literature IC50, protein: Adenylate cyclase type 10 hsolAC, PDB entry 4oyo) is 300 µM (active).
Turning to `O=c1c2ccccc2oc2c(Cc3ccc(O)cc3)[nH]c(-c3cccs3)c12`, the 50% inhibitory concentration (IC50) (literature IC50, protein: cGMP-specific 3',5'-cyclic Phosphodiesterase-5 (PDE5), PDB entry 4md6) is 0.017 µM (active).
For `CC(=N)C[C@@H](c1ccccc1)[C@]12Nc3cc(C)c(C)cc3N(C[C@H](O)[C@H](O)[C@H](O)CO[P+](O)(O)O[P+](O)(O)OC[C@H]3O[C@@H](n4cnc5c(N)ncnc54)[C@H](O)[C@@H]3O)[C@@H]1NC(=O)NC2=O`, under “literature IC50, protein: LYSINE-SPECIFIC HISTONE DEMETHYLASE 1A, PDB entry 4uva”, the IC50 was 1.78 µM (active).
As for `Cc1cc2c(cc1C)N1[C@@](C)(N)CC(c3ccccc3)[C@]13C(=O)NC(=O)N[C@H]3N2C[C@H](O)[C@H](O)[C@H](O)CO[P+](O)(O)O[P+](O)(O)OC[C@H]1O[C@@H](n2cnc3c(N)ncnc32)[C@H](O)[C@@H]1O` (stereo partly specified), the 50% inhibitory concentration (IC50) (literature IC50, protein: LYSINE-SPECIFIC HISTONE DEMETHYLASE 1A, PDB entry 4uvb) is 3.26 µM (active).
As for `CCC(=N)C[C@@H](c1ccccc1)[C@]12Nc3cc(C)c(C)cc3N(C[C@H](O)[C@H](O)[C@H](O)CO[P+](O)(O)O[P+](O)(O)OC[C@H]3O[C@@H](n4cnc5c(N)ncnc54)[C@H](O)[C@@H]3O)[C@@H]1NC(=O)NC2=O`, the 50% inhibitory concentration (IC50) (literature IC50, protein: LYSINE-SPECIFIC HISTONE DEMETHYLASE 1A, PDB entry 4uv9) was 0.975 µM (active).
Consider `Cc1cc2c(cc1C)N([C@@](N)(CCc1ccccc1)c1ccccc1)C1C(=O)NC(=O)N=C1N2C[C@H](O)[C@H](O)[C@H](O)CO[P+](O)(O)O[P+](O)(O)OC[C@H]1O[C@@H](n2cnc3c(N)ncnc32)[C@H](O)[C@@H]1O` (stereo partly specified), for which the IC50 (literature IC50, protein: LYSINE-SPECIFIC HISTONE DEMETHYLASE 1A, PDB entry 4uvc) was 0.131 µM (active).
`Cc1cc2c(cc1C)N(C[C@H](O)[C@H](O)[C@H](O)CO[P+](O)(O)O[P+](O)(O)OC[C@H]1O[C@@H](n3cnc4c(N)ncnc43)[C@H](O)[C@@H]1O)[C@@H]1NC(=O)NC(=O)[C@@]1([C@@H](CC(=N)Cc1ccccc1)c1ccccc1)N2`: the half-inhibitory concentration (IC50) (literature IC50, protein: LYSINE-SPECIFIC HISTONE DEMETHYLASE 1A, PDB entry 4uv8) is 0.335 µM (active).
`O=C(O)c1nc(-c2ccc3cccc(N=Nc4nc5ccccc5s4)c3c2)sc1CCCCc1ccccc1`: under “literature IC50, protein: BCL-2-LIKE PROTEIN 1, PDB entry 3zlo”, the 50% inhibitory concentration (IC50) is 0.0015 µM (active).
In the case of `C#CC[C@H](NC(=O)[C@@H](NC(=O)[C@H](CC(C)C)NC(=O)[C@@H](NC(=O)CNC(=O)[C@@H](NC(=O)CNC(=O)[C@H](C)NC(=O)[C@@H](CCC)NC(=O)[C@](C)(N)c1ccccc1)[C@@H](C)CC)[C@@H](C)CC)[C@@H](C)O)C(=O)O`, for the setting “literature IC50, protein: HLA class I histocompatibility antigen, A-2 alpha chain HLA-A 0201, PDB entry 4wj5”, the half-maximal inhibitory concentration (IC50) was 0.51 µM (active).
Take `CC[C@H](C)[C@H](NC(=O)[C@@H](NC(=O)[C@@H](NC(=O)[C@H](CCCNC(N)N)NC(=O)[C@H](CCCCN)NC(=O)[C@H](CO)NC(=O)[C@H](CCCNC(N)N)NC(=O)CNC(=O)[C@@H](NC(=O)[C@H](CCC(N)=O)NC(=O)CNC(=O)[C@H](CC(C)C)NC(=O)[C@H](CCCCN)NC(=O)[C@@H]1CCCN1C(=O)[C@@H]1CCCN1C(=O)[C@H](CCCNC(N)N)NC(=O)[C@@H](N)CCCCN)[C@@H](C)CC)C(C)C)C(C)C)C(=O)O` (H-K[Orn(CH(NH2)2)]PPKLGQIG[Orn(CH(NH2)2)]SK[Orn(CH(NH2)2)]VVI-OH): the 50% inhibitory concentration (IC50) (literature IC50, protein: Calcium/calmodulin dependent protein kinase II, PDB entry 3kl8) is 0.12 µM (active).
Take `NCCCC[C@H](N)C(=O)N[C@@H](CCCNC(N)N)C(=O)N1CCC[C@H]1C(=O)N1CCC[C@H]1C(=O)N1CCC[C@H]1C(=O)N1CCC[C@H]1C(=O)N1CCC[C@H]1C(=O)N1CCC[C@H]1C(=O)NCC(=O)O` (H-K[Orn(CH(NH2)2)]PPPPPPG-OH): the half-inhibitory concentration (IC50) (literature IC50, protein: cortactin isoform a, PDB entry 2d1x) is 7.9 µM (active).
Take `CC[C@H](C)[C@H](NC(=O)[C@H](C)NC(=O)[C@H](CC(N)=O)NC(=O)[C@@H]1CCCN1C(=O)[C@@H](N)CC(C)C)C(=O)NCC(=O)N[C@@H](CCCNC(N)N)C(=O)O` (H-LPNAIG[Orn(CH(NH2)2)]-OH): the IC50 (literature IC50, protein: Low-density lipoprotein receptor-related protein 6, PDB entry 3sov) was 61 µM (active).
Regarding `CC[C@H](C)[C@H](NC(=O)[C@H](CCCNC(N)N)NC(=O)CNC(=O)[C@@H](NC(=O)[C@@H](NC(=O)[C@@H](NC(=O)[C@@H](NC(=O)[C@H](CO)NC(=O)CNC(=O)CN)C(C)C)C(C)C)[C@@H](C)CC)C(C)C)C(=O)N[C@H](C(=O)N[C@@H](CC(C)C)C(=O)N[C@@H](CO)C(=O)O)[C@@H](C)CC` (HELM PEPTIDE1{G.G.S.V.V.I.V.G.[NC(N)NCCC[C@H](N[*:1])C(=O)[*:2]].I.I.L.S}$$$$V2.0), the concentration for half-maximal inhibition (IC50) was 0.058 µM (active) (literature IC50, protein: Genome polyprotein (D1194V mutation), PDB entry 4i32); 0.0047 µM (active) (literature IC50, protein: Genome polyprotein (R1181K mutation), PDB entry 4i33); 0.00048 µM (active) (literature IC50, protein: Genome polyprotein, PDB entry 4i31).
With `CC[C@H](C)[C@H](NC(=O)[C@H](CO[P+](O)(O)O)NC(=O)[C@H](C)NC(=O)[C@H](CCC(N)=O)NC(=O)[C@@H](N)CCCNC(N)N)C(=O)N[C@@H](CCC(=O)O)C(=O)N[C@@H](CC(C)C)C(=O)N1CCC[C@H]1C(=O)N[C@@H](CO)C(=O)N[C@@H](CCSC)C(=O)O`, the 50% inhibitory concentration (IC50) (literature IC50, protein: HLA class I histocompatibility antigen, PDB entry 3bh8) was 0.0112 µM (active).
Consider `CCCNc1nc(N)c(C(=O)c2ccc(Cl)s2)s1`, for which, under “literature IC50, protein: Cyclin-dependent kinase 2, PDB entry 3s00”, the IC50 is 12 µM (active).
On to `CNc1cc(-c2cccc(Cl)c2Cl)nc(N)n1`, for which the IC50 (literature IC50, protein: 7,8-dihydro-8-oxoguanine triphosphatase, human MTH1 protein, PDB entry 4n1t) was 0.0008 µM (active).
Turning to `Nc1nc(NC2C=C2)cc(-c2cccc(Cl)c2Cl)n1`, the IC50 (literature IC50, protein: 7,8-dihydro-8-oxoguanine triphosphatase, human MTH1 protein, PDB entry 4n1u) was 0.005 µM (active).
As for `O=C(NO)c1ncc(-c2ccccc2Cl)o1`, the IC50 (literature IC50, protein: METHIONINE AMINOPEPTIDASE, PDB entry 4a6w) is 1.9 µM (active).
On to `Cc1ccc(OC[C@@H](O)CNC2Cc3ccccc3C2)cc1C`, for which, under “literature IC50, protein: Endochitinase CTS1, PDB entry 4txe”, the IC50 is 2.4 µM (active).
As for `C1=CC1c1[nH]nc2nccc(-c3ccco3)c12`, the IC50 (literature IC50, protein: CHECKPOINT KINASE 2, PDB entry 4bdj) was 7.2 µM (active).
Consider `O=C(NCc1ccc(S(=O)(=O)C2CCN(C3CCOCC3)CC2)cc1)n1cc2ccncc2c1`, for which, where the note is “literature IC50, protein: Nicotinamide phosphoribosyltransferase, PDB entry 4kfp”, the concentration for half-maximal inhibition (IC50) is 0.01 µM (active).
For `C[C@H](C(=O)O)c1ccc2c(c1)[nH]c1ccc(Cl)cc12`, where the note is “literature IC50, protein: Fatty-acid amide hydrolase 1, PDB entry 4do3”, the half-inhibitory concentration (IC50) is 79 µM (active).
With `Nc1nc(Nc2ccc(S(N)(=O)=O)cc2)sc1C(=O)Nc1c(F)cccc1F`, the half-inhibitory concentration (IC50) (literature IC50, protein: Cyclin-dependent kinase 2, PDB entry 3r9h) is 100 µM (active).
As for `Nc1nc(Nc2ccc(S(N)(=O)=O)cc2)sc1C(=O)Nc1cccc(F)c1`, where the note is “literature IC50, protein: Cyclin-dependent kinase 2, PDB entry 3r9d”, the IC50 was 71 µM (active).
Regarding `Nc1nc(Nc2ccc(S(N)(=O)=O)cc2)sc1C(=O)Nc1cc(F)cc(F)c1`, the IC50 (literature IC50, protein: Cyclin-dependent kinase 2, PDB entry 3r9o) was 100 µM (active).
